# Bioassay records as filed in PubChem.
# HTT-AS promoter: activates huntingtin-antisense promoter activity; HEK293 HTT-AS promoter firefly luciferase reporter, 24 h; response scale: percent change from vehicle, -100% = no light; Potency, µM (top dose mostly 57.5 µM), without a hit: at the highest dose activity change, positive = activation, usual class: activators; 48,000 compounds, 0.24% hits; AID 1508624; note: nearly all actives have a fitted effect of over 55% in size
#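 Quantitative HTS used concentration series of up to 57.5 uM final on HEK293 luciferase reporter cells, 24 h at 37 degrees C. Readout was Dual-Glo firefly luminescence.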
# FH mod: Identification of activators of human fumarate hydratase by quantitative high-throughput screening; FH coupled MDH/diaphorase resazurin fluorescence, 15 min; Potency, µM (top dose mostly 79.9 µM), inactives show at the top dose activity change, negative = inhibition, hits mostly inhibitors; Fumarate hydratase, mitochondrial (Homo sapiens), P07954; 54,000 compounds, 0.22% hits; AID 1347055, 2019; note: % is set by controls: 0 for no effect and ±100 for the full control effect; the screen sought activators but most active calls are inhibition curves; nearly all actives have a fitted effect of over 45% in size
# Target sequence (P07954 whole entry, looked up): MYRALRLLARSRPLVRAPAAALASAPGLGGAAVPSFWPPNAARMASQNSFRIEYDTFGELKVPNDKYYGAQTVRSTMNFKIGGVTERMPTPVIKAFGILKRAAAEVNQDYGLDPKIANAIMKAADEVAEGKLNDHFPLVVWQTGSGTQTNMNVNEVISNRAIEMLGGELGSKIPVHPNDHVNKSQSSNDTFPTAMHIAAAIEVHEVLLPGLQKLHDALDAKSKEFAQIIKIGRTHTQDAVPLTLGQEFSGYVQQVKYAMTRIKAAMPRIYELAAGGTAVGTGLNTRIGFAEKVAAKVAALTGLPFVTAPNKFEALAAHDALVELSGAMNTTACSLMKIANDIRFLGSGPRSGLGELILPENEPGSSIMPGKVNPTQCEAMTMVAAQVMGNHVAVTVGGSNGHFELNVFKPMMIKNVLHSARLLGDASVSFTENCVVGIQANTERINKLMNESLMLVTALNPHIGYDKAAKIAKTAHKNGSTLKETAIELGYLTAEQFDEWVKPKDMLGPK
# HTT promoter inh: inhibits huntingtin promoter activity. 48,000 compounds, 0.93% hits. Potency, µM (series often up to 57.5 µM), without a hit: at the top dose activity change, negative = inhibition, hits mostly inhibitors. HEK293 HTT promoter firefly luciferase reporter, 24 h; note: nearly all actives have a fitted effect of over 50% in size
#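 HEK293 cells carrying firefly luciferase reporters were seeded at 2,500 per well in Opti-MEM and cultured for 24 h. They were then treated with compounds at up to 57.5 uM final for 24 h at 37 degrees C before Dual-Glo luminescence readout.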
# * hit, by the source's call; ? = inconclusive; . = not tested or not shown; [ ] = another dose, or the depositor's remark. Shown are actives, neighbours in structure and some others; about 1.3% of the full set was active somewhere. Calls come from the whole dose curve; as a rule, active = well fitted curve in the direction sought with a large enough effect; inconclusive = small, poorly fitted or top-dose-only effect, or another doubt; inactive = no such curve, though single readings can be large; an effect the other way counts as inactive or inconclusive. Potency is the fitted concentration of half-maximal effect.
SMILES,HTT-AS promoter,FH mod,HTT promoter inh
CCCC1=CC2=C(CO1)C(=O)C(C)(O)C(OC(=O)c1c(C)cc(OC)cc1O)C2 (stereo unspecified),.,-3%[53.3 µM],.
CC(C)(C)c1ccc(-c2nc3ccccc3[nH]2)cc1,.,0%[53.3 µM],.
CCOP(=O)(Cc1ccc(C(=O)Nc2ccc(Br)cc2C#N)cc1)OCC,.,-2%[53.3 µM],.
Cc1ccc(C2CC(=O)Nc3cc4c(cc32)OCCO4)cc1Br (stereo unspecified),-41%,?,25µM*
Cc1ccc(NC(=O)c2cnc3cc(C)ccn3c2=O)c(C)c1,3.5µM*,-4%,58%
CC1C(O)C(O)C2C(C(=O)OCCc3ccc(O)cc3)=COC(O[C@@H]3O[C@H](CO)[C@@H](O)[C@H](O)[C@H]3O)C12 (stereo partly specified),.,-1%[53.3 µM],.
CC1OC(OC2C(CO)OC(OCC3OC(OC(=O)C45CCC(C)(C)CC4C4=CCC6C7(C)CCC(OC8OC(C(=O)O)C(O)C(OC9OC(CO)C(O)C(O)C9O)C8O)C(C)(C)C7CCC6(C)C4(C)CC5)C(O)C(O)C3O)C(O)C2O)C(O)C(O)C1O (stereo unspecified),.,4%[13.5 µM],.
Clc1cccc(-n2ncc3c(NCCCn4ccnc4)ncnc32)c1,14µM*,10%,31%
CC1NC(=O)C(Cc2c[nH]c3ccccc23)NC1=O (stereo unspecified),.,5%,.
COc1cc(OC)cc(-c2cc3nc(C)c(CCC(=O)NCc4ccc(Cl)cc4)c(C)n3n2)c1,-86%,-26%,5µM*
COC(=O)c1ccc(NC(=O)n2ncc3c(C)cccc32)cc1,?,-7%,9%
C=C1C(=O)OC[C@H]2C(C(=O)O)=CC3CC(C)(C)C[C@@]132 (stereo partly specified),.,1%,.
CCS(=O)(=O)c1ccccc1C(=O)N1CCN(c2nc3ccccc3s2)CC1,-44%,-24%,14µM*
CCCCCCCCC(=O)N[C@H](CN1CCCC1)[C@H](O)c1ccc2c(c1)OCCO2,.,2%,.
O=C(CCn1cnc2onc(-c3ccc(F)cc3)c2c1=O)Nc1cccc(C(F)(F)F)c1,-59%,?,?
Fc1ccc(-n2ncc3c(NCCCc4ccccc4)ncnc32)cc1,8.9µM*,-2%,27%
Cc1c2cnn(CC(=O)N3CCCCC3)c(=O)c2c(C)n1Cc1ccc(F)cc1,0%,-11%,0%
CC(=O)Nc1nc(C)c(-c2nc(N3CCCC(O)C3)no2)s1 (stereo unspecified),.,-4%,.
Cc1nc2cc(-c3ccccc3)nn2c(C)c1CCC(=O)NCc1cccc(Cl)c1,-71%,-12%,13µM*
CCOc1cccc2sc(N3CCN(C(=O)c4ccco4)CC3)nc12,-5%,0%,-19%
Cc1cc(Nc2cc(N3CCN(C)CC3)nc(/C=C/c3ccccc3)n2)n[nH]1,.,-11%,.
O=C(Nc1ccc(Br)cc1)C1CCCN1S(=O)(=O)c1ccc(F)cc1 (stereo unspecified),-42%,-12%,35µM*
Cc1nnc(-c2ccc(-c3ccc(C(=O)Nc4ccc(O)c(N5CCN(C)CC5)c4)cc3)c(C)c2)o1,.,1%,.
CCOc1ccc(-c2nc3cc(NC(=O)COc4cccc(C)c4)ccc3o2)cc1,-18%,-6%,-19%
Cc1ccc(-c2c(C)n3c4c(=O)n(C)c(=O)n(C)c4nc3n2CCCO)cc1,-62%,-7%,10µM*
SMILES,HTT-AS promoter,FH mod,HTT promoter inh
CN(Cc1ccc(C(=O)O)cc1)c1ccc(OCc2c(-c3c(Cl)cccc3Cl)noc2C2CC2)nc1C(F)(F)F,.,16µM*,.
C[C@@]1(C(=O)O)CCC[C@@]2(C)C3=CC[C@H]4C[C@@]3(CC[C@H]12)CC4(O)CO (stereo partly specified),.,-2%[53.3 µM],.
O=c1cc(-c2ccccc2)oc2cc(O)c(O)c(O)c12,?,?,22%
O=C(Nc1nc2c(F)cc(F)cc2s1)c1ccc(S(=O)(=O)N2CCc3ccccc32)cc1,-56%,-4%,22µM*
CC(=O)c1cccc(NS(=O)(=O)c2cccc(S(=O)(=O)c3ccc(Br)cc3)c2)c1,-54%,-16%,32µM*
CC(C)(C)c1ccc(S(=O)(=O)N2CCC(c3ccncc3)CC2)cc1,-88%,-7%,16µM*
COc1cccc(CNC(=O)C2CCCN(S(=O)(=O)N(C)c3ccc(F)cc3)C2)c1OC (stereo unspecified),-90%,3%,25µM*
CC(=O)N1CCN(CCOc2ccc(C3CCN(C4=Nn5c(nnc5C(F)(F)F)CC4)CC3)cc2)CC1,.,2%,.
COc1c2c(c(C)c3c1C(=O)OC3)OC1(C)CC(O)C34OC(OC)(CC(OC(C)=O)C3(C)C1C2)OC4(C)C (stereo unspecified),.,21%[53.3 µM],.
COc1cc(OC)cc(-c2cc3nc(C)c(CCC(=O)NCCc4cccc(C)c4)c(C)n3n2)c1,-71%,-25%,?
Cc1cc(C(=O)Nc2cc(Nc3ccc4c(/C=C/c5ccccn5)n[nH]c4c3)ccc2F)n(C)n1,.,-9%,.
O=c1c2cc3c(nc2ncn1Cc1ccc(Cl)cc1)CCCC3,1%,-8%,2%
COc1ccc(NS(=O)(=O)c2ccc(N3CCCCS3(=O)=O)cc2)cc1Cl,-24%,-13%,14µM*
CC(C)C(=O)OC[C@H]1O[C@@H](n2ccc(N)nc2=O)[C@](C)(F)[C@@H]1OC(=O)C(C)C,.,3%,.
CC(=O)N[C@H]1[C@H](O[C@H]2CC[C@]3(C)C4CC=C5[C@@H]6CC(C)(C)CC[C@]6(C(=O)O)[C@H](O)C[C@@]5(C)[C@]4(C)CC[C@H]3C2(C)C)O[C@H](CO)[C@@H](O)[C@@H]1O (stereo partly specified),.,-2%[20.6 µM],.
CCOC(=O)c1cc(C)n(CC2CCC(C(=O)Nc3ccc(Cl)cc3)CC2)c1C (stereo unspecified),-93%,-10%,4µM*
O=C(Nc1ccccc1)c1ccc(Nc2nnc(-c3ccc(O)cc3)c3ccccc23)cc1,.,-5%,.
C/C(=C\CCC(C)C1=CCC2(C)OC3=C(CC12)C(=O)C(O)CC3)CO (stereo unspecified),.,1%[53.3 µM],.
CCCC(C(=O)O)c1c(C)nc2ccc(Cl)cc2c1-c1ccccc1 (stereo unspecified),.,4%,.
O=c1[nH]cnc2c([C@@H]3N[C@H](CO)[C@@H](O)[C@H]3O)c[nH]c12,.,1%,.
Cn1c(=O)c2sccc2n2c(CCCC(=O)Nc3ccc(Oc4ccc(Cl)cc4)cc3)nnc12,-27%,?,40µM*
CC1CC(O)CC(C)(C)C1(O)CCO (stereo unspecified),.,3%,.
COc1ccc(C(=O)N2CCN(c3nc4c(OC)cccc4s3)CC2)cc1OC,-26%,4%,28µM*
Cn1c(=O)cc(N2CCCC(N)C2)n(Cc2cc(F)ccc2C#N)c1=O (stereo unspecified),.,-1%,.
OCCCc1ccccc1,1%,-12%[53.3 µM],-4%
